Measured values reported in PubChem BioAssay AID1942 (Johns Hopkins Ion Channel Center, 2009).
Hit rate of the full screen: of about 2,400 compounds, about 580 (24%) were called active.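 Rule for the calls: active = activity change at or above the mean plus 3 SD of buffer wells without dofetilide, per plate; inactive = the rest.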 A selection follows.

Target: Potassium voltage-gated channel subfamily KQT member 2 (Rattus norvegicus) (UniProt O88943)
Test: rat KCNQ2 channel activation by compounds alone, confirmation, counter-screen for hERG block protector project, cell-based, CHO, FluxOR thallium flux (AID 1942);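 note: normalized value minus buffer-control mean plus three SD of buffer wells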
Conditions: CHO-KCNQ2 cells, FluxOR thallium flux fluorescence; at 10 µM; active compounds read high

Chain of Potassium voltage-gated channel subfamily KQT member 2 (Rattus norvegicus) (O88943 whole entry, looked up): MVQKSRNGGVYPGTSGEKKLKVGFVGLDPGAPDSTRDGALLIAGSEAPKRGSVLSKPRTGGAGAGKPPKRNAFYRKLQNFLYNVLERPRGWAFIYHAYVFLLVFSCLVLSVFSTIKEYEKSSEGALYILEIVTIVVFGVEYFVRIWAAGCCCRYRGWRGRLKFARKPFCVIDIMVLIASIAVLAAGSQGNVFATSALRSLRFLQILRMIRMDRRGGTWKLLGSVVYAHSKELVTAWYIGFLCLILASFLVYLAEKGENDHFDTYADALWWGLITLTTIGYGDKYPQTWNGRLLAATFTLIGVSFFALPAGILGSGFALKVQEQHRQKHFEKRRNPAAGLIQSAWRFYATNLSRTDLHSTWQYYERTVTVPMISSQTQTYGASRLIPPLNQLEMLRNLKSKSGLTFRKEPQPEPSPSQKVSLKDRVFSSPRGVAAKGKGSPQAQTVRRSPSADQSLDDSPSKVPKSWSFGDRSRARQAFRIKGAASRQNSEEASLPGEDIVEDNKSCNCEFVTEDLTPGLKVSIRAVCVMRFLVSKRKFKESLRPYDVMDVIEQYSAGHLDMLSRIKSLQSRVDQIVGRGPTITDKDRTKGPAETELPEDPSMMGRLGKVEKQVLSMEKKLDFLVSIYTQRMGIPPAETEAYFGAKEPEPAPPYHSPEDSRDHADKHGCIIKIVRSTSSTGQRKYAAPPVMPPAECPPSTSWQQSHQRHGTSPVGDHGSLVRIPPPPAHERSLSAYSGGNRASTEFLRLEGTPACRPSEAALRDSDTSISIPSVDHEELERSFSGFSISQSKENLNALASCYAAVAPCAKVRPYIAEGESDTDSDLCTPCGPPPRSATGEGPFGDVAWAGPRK

SMILES | activity change, less the hit threshold
COC(=O)Nc1c(-c2ccccc2)nc2ccccn12 | -17% (inactive)
CC(C)c1ccc(CNc2nc3nc4c(c(=O)n3[nH]2)CCC4)cc1 | 0.8% (active)
COc1cccc(CCNS(=O)(=O)CCNC(=O)c2cccc(OC)c2)c1 | -13.6% (inactive)
CCOc1ccc2nc(/N=C/c3nc(-c4ccc(Br)cc4)oc3O)sc2c1 | -9.3% (inactive)
CC(=O)Nc1ccc(S(=O)(=O)NC2(C(F)(F)F)C(=O)Nc3c2c(=O)[nH]c(=O)n3C)cc1 (stereo not drawn) | -12.3% (inactive)
Cn1c2ccccc2c(=O)c2c(=O)n(Cc3ccco3)c(-c3ccc(Cl)cc3Cl)nc21 | -29.7% (inactive)
COc1cc(/C=N/n2cnc3scc(-c4cccs4)c3c2=O)cc(OC)c1OC | -21% (inactive)
CCc1nnc(NC(=O)CCC(=O)N2CCN(C3CCCCC3)CC2)s1 | -21.4% (inactive)
COc1ccc(-n2cnc3ccccc3c2=O)c([N+](=O)[O-])c1 | -12.6% (inactive)
Cc1cc(NC(=O)CCCn2cnc([N+](=O)[O-])n2)no1 | -14.3% (inactive)
Cc1c(N2C(=O)/C(=C\c3ccccc3O)SC2=S)c(=O)n(-c2ccccc2)n1C | 68.6% (active)
COC(=O)c1sc(NC(=S)NC(=O)c2ccc(C)cc2)nc1C | -13.3% (inactive)
CCOC(=O)Cc1csc(NC(=S)NC(=O)c2ccccc2Br)n1 | 9.2% (active)
CSc1ccccc1NC(=S)NCc1ccc(Cl)cc1 | -17.2% (inactive)
CC12CCC(C(=O)NCc3ccc4c(c3)OCO4)(CC1=O)C2(C)C (stereo not drawn) | -5.5% (inactive)
COc1ccc(CNC(=O)C2CCCN2)cc1OC (stereo not drawn) | -26.1% (inactive)
O=C(Nc1ccc2[nH]c(=S)sc2c1)Nc1ccccc1F | -19% (inactive)
Cc1[nH]cnc1CSCCN | -10.5% (inactive)
S=C(Nc1ccccc1)Nc1nc2ccccc2n1CCOc1ccccc1 | -19.7% (inactive)
CN(Cc1cnn(C)c1)C(=O)C1CCC(=O)N(Cc2cccc(C(F)(F)F)c2)C1 (stereo not drawn) | -19.6% (inactive)
COC(=O)C1=C(C)N(CC2CCCO2)C(=O)/C1=C\c1ccc(O)cc1 (stereo not drawn) | -0.1% (inactive)
Cc1ccc2nc(-c3ccncc3)cc(C(=O)Nc3ccc4c(c3)OCCO4)c2c1 | -19.5% (inactive)
Cn1c(=O)c(-c2cc(=O)[nH][nH]2)c(O)c2ccccc21 | -13.7% (inactive)
Cc1cccc(/C=N/Nc2ccc3ccccc3n2)c1 | -14.1% (inactive)
C[n+]1ccccc1/C=C/c1c(F)cccc1F | -10.9% (inactive)

SMILES | activity change, less the hit threshold
O=C(c1cccc(C(F)(F)F)c1)C1CCCN(C(=O)CCn2cnnn2)C1 (stereo not drawn) | -8.8% (inactive)
Cc1nn(-c2ccc(Cl)nn2)c(=O)c2ccccc12 | -19.3% (inactive)
COc1ccccc1C(=O)NC(=S)NNC(=O)c1sc2ccccc2c1Cl | 77% (active)
CC(=O)c1c(C)c2c(n1CCN(C)C)CCCC2 | -11.1% (inactive)
O=C(COc1ccc(C(=O)c2ccccc2)cc1)Nc1cccnc1 | -35% (inactive)
COc1ccc(CCNC(=O)CC(NS(=O)(=O)c2ccc(NC(C)=O)cc2)C(C)C)cc1OC (stereo not drawn) | -17.8% (inactive)
S=c1[nH]c2ccccc2n2cccc12 | -14.5% (inactive)
O=c1ccn(Cc2ccc(F)cc2)c2ccnc(C(F)(F)F)c12 | -16.3% (inactive)
CCc1ccc(C(=O)CSc2nc3ccccc3c(=O)[nH]2)cc1 | -15.1% (inactive)
O=c1c([N+](=O)[O-])c(N2CCCCC2)c2ccccc2n1-c1ccccc1 | -20.7% (inactive)
Cc1ccc(NC(=O)c2noc3c2CCC3)cc1C | -19.4% (inactive)
COc1ccc2c(C(=O)CN3CCN(c4ccccc4)CC3)c[nH]c2c1 | -21.6% (inactive)
Cc1ccc(S(=O)(=O)N2C(=O)/C(=C3\SC(=S)NC3=O)c3ccccc32)cc1 | -14.4% (inactive)
CCSc1nc(=S)cc(C)[nH]1 | 48.7% (active)
S=c1[nH]nc(Cc2ccc(Br)cc2)n1/N=C/c1ccc(Cl)cc1 | -13.3% (inactive)
O=C(CCl)NCCN1C(=O)S/C(=C\c2cccnc2)C1=O | -19% (inactive)
Oc1c(Cl)cc(Cl)cc1/C=N/c1nccs1 | 32.3% (active)
COc1cccc(C(=O)/C=C/Nc2ccc(S(=O)(=O)Nc3cnc4ccccc4n3)cc2)c1 | -20.6% (inactive)
O=C(NC(=S)Nc1cccc(C(F)(F)F)c1)c1csnn1 | 115% (active)
Cc1ccc(S(=O)(=O)Nc2ccc(O)c3ccccc23)c(C)c1 | -27% (inactive)
Cc1cc(C(=O)NP(=O)(N2CCOCC2)N2CCOCC2)c(C)n1-c1ccc(Br)cc1 | -22% (inactive)
COC(=O)c1sc(NC(=S)NC(=O)c2ccccc2C)nc1C | 26.5% (active)
CCOC(=O)Cc1csc(NC(=S)NC(=O)c2ccccc2C)n1 | 3.3% (active)
CCCNC(=O)N1CCN(S(=O)(=O)c2ccc(C)cc2)CC1 | -17.2% (inactive)
O=C(Nc1nnc(C2=COCCO2)o1)c1ccc(Br)cc1 | -2.3% (inactive)

SMILES | activity change, less the hit threshold
Cc1ccc(Nc2nc(C)cs2)cc1 | -9.5% (inactive)
O=C(N/N=C/C(Cl)=C/c1ccc([N+](=O)[O-])cc1)C(=O)Nc1ccc(C(=O)O)cc1 | -18.4% (inactive)
O=c1cc(-c2ccccc2)cc(-c2ccccc2)n1O | 57.6% (active)
O=C(NC1CCCC1)C(c1ccncc1)N(Cc1ccccc1F)C(=O)c1csnn1 (stereo not drawn) | -8.5% (inactive)
O=C(CS(=O)(=O)Cc1ccccc1)Nc1ccc(Cl)cn1 | -21.6% (inactive)
CCCN1Cc2cccc(C(=O)NCc3cccs3)c2C1=O | -23.8% (inactive)
COc1ccc(-c2ccc(/C=N/NC(=O)c3cccnc3)o2)c([N+](=O)[O-])c1 | -11.4% (inactive)
C=CCN(c1ccccc1)S(=O)(=O)c1cccc(C(=O)Nc2nnc(SCC)s2)c1 | -20.2% (inactive)
COc1ccccc1/C=C1\SC(=S)N(NS(=O)(=O)c2ccc(C)cc2)C1=O | -24.5% (inactive)
Cc1ccc(-n2ccc(=O)c(C(=O)Nc3ccc(S(=O)(=O)Nc4nccs4)cc3)n2)cc1 | -13.6% (inactive)
O=S(=O)(NC(=S)NC1CCCCC1)c1ccc(Cl)cc1 | 19.8% (active)
CSc1nc2c(c(=O)[nH]1)C(c1ccc(F)cc1)CC(=O)N2 (stereo not drawn) | -16.4% (inactive)
COc1ccc([N+](=O)[O-])cc1N(CC(=O)NCc1ccco1)S(C)(=O)=O | -12.1% (inactive)
CCN(CC)c1ccc(NC(=S)NC(=O)c2ccco2)cc1 | 35.9% (active)
O=C(COc1ccc(Br)cc1Cl)NC(=S)N1CCc2ccccc21 | -14.2% (inactive)
CN(C(=O)c1ccc(Cl)c(S(=O)(=O)N2CCOCC2)c1)c1ccccc1C(=O)O | -1.7% (inactive)
c1ccc(Cn2ncc3c(N4CCN(C(c5ccccc5)c5ccccc5)CC4)ncnc32)cc1 | -29.3% (inactive)
COC(=O)c1c(NS(=O)(=O)Cc2ccccc2)sc2c1CCCC2 | 42.1% (active)
O=C(CN1C(=O)COc2ccccc21)NNC(=O)Nc1ccccc1F | -21.5% (inactive)
S=c1nc(Cc2ccc(Cl)cc2)[nH]c2ccccc12 | 28.2% (active)
COc1ccc(-c2c(C)c3ccc(OCC(C)=O)cc3oc2=O)cc1 | -17.3% (inactive)
COc1cc(Cl)c(C)cc1NC(=O)CSc1sc2c(O)cc(=O)[nH]c2c1C#N | -11.4% (inactive)
S=C(Nc1ccc(Cl)cc1)c1nc2ccccc2s1 | 7.4% (active)
CC(=O)Oc1c(-c2ccc(Br)o2)oc2ccccc2c1=O | 99.4% (active)
CC(=O)c1ccc(N2CCN(C(=O)Cc3ccccc3)CC2)c(F)c1 | -28% (inactive)

SMILES | activity change, less the hit threshold
Cc1nn(-c2ccccc2)c(N2CCCC2)c1/C=N/O | -13.5% (inactive)
Cc1c(OC(C(=O)O)c2ccccc2)ccc2c(-c3ccccc3)cc(=O)oc12 (stereo not drawn) | -7% (inactive)
Cc1ccccc1C(=O)c1cn[nH]c1-c1ccccc1O | -32.5% (inactive)
O=C1c2ccccc2C(=O)N1Cc1cc(-c2ccccc2Cl)no1 | -14.4% (inactive)
O=C(NC(=S)Nc1ccccc1N1CCCCC1)c1cccs1 | -23.1% (inactive)
N#Cc1cccc(N=c2ssnc2Cl)c1 | -15.2% (inactive)
N#CCCn1cc(/C=N/NC(=O)c2ccncc2)c(-c2ccc(F)cc2)n1 | -4.3% (inactive)
COc1ccc2nc(N=Nc3c(O)ccc4ccccc34)sc2c1 | -4.3% (inactive)
Cc1cccc(/N=C/c2sc3ccccc3c2O)n1 | -11.6% (inactive)
COCCCNC(=O)CCc1nnc(Cc2ccc(-c3ccccc3)cc2)o1 | -5.1% (inactive)
O=C(C1CC1)N1N=C(c2ccccc2)CC1(O)C(F)(F)C(F)(F)F (stereo not drawn) | -22.1% (inactive)
CCCCc1c(C)[nH]c(C(=O)OCC)c1C | -19.3% (inactive)
N/C(=N\OS(=O)(=O)c1cccc([N+](=O)[O-])c1)c1ccncc1 | 1.3% (active)
O=C(O)CCCNC(=O)c1nn(Cc2ccccc2)c(=O)c2ccccc12 | -5.2% (inactive)
Cc1cccc(N(C(=O)c2csnn2)C(C(=O)NCc2ccccc2)c2ccncc2)c1 (stereo not drawn) | -10.4% (inactive)
Oc1c(Br)cc(Br)cc1CNc1cccc2cccnc12 | -29.6% (inactive)
O=C(Nc1nc(-c2ccccc2)c(-c2ccccc2)o1)c1ccc(F)cc1 | 9% (active)
CC(C)C(=O)Nc1c(-c2ccccc2F)c(=O)c2ccccc2n1C | -21.5% (inactive)
CCC(C)(C(=O)NC1CCCC1)N(C(=O)c1ccccn1)c1ccccc1 (stereo not drawn) | -13% (inactive)
Fc1ccc2nc(Nc3nc4c(F)cc(F)cc4s3)sc2c1 | -10.7% (inactive)
Cc1cccc(/C=C/C(=O)c2cc(Br)ccc(=O)c2O)c1 | 3% (active)
O=C(NC(=S)NCc1ccccc1)c1cccs1 | 5.6% (active)
CCCN1C(=O)/C(=C/c2ccc(C)s2)NC1=S | 80.4% (active)
